This is an account of results in PubChem BioAssay AID1159554 (Broad Institute, 2015).

Screen size: about 94,000 compounds; about 2,100 (2.2%) were called active. No stated cut-off is given here; in the data, active means activity change below about -80%; inconclusive means no clear call, values can overlap the other calls; inactive means above that. The list comes from a sample in which actives are over-represented; it also holds similar structures and randomly drawn compounds.

The assay is described as follows: Dd2 malaria parasite growth inhibition – SYBR Green fluorescence, single dose replicates, primary screen (AID 1159554). The conditions noted are these: P. falciparum Dd2 growth, 72 h, at 10 µM, hits give low values.
With `C[C@H](CO)N1C[C@H](C)[C@H](CN(C)Cc2ccc(C(=O)Nc3ccccc3N)cc2)Oc2ccc(NS(C)(=O)=O)cc2C1=O`, the activity change is -28.4% (inactive).
Next, `Cc1ccc(S(=O)(=O)Nc2ccc3c(c2)C(=O)N([C@H](C)CO)C[C@H](C)[C@@H](CN(C)Cc2ccccc2)OCCCC[C@H](C)O3)cc1`: 30% (inactive); `C[C@@H]1CN([C@@H](C)CO)C(=O)c2cccc(NC(=O)CCCCCC(=O)Nc3ccccc3N)c2O[C@H]1CN(C)C(=O)Nc1ccccc1`: -53.7% (inactive); `C[C@@H]1CCCCO[C@H](CN(C)Cc2ccccc2)[C@@H](C)CN([C@@H](C)CO)C(=O)c2cc(NC(=O)Nc3ccc(F)cc3)ccc2O1`: -73.3% (inactive).
With `COc1ccc2c3c(n(C)c2c1)[C@H](CO)NCC31CN(S(=O)(=O)c2cccc(C)c2)C1` the figure was 21.6% (inactive); with `Cc1noc(C)c1NC(=O)N(C)C[C@H]1Oc2ccc(NC(=O)Cn3cnnn3)cc2CC(=O)N([C@H](C)CO)C[C@@H]1C`, 26.5% (inactive).
With `O=C(C[C@@H]1CC[C@@H]2[C@H](COC[C@@H](O)CN2C(=O)c2ccccc2F)O1)N1CCOCC1` the figure was 11.8% (inactive); with `C[C@@H]1CN([C@H](C)CO)C(=O)c2c(c3ccccc3n2C)-c2ccccc2CO[C@H]1CN(C)S(=O)(=O)c1ccccc1F`, -58.8% (inactive).
Regarding `C[C@H](CO)N1C[C@H](C)[C@@H](CN(C)C(=O)Cc2ccccn2)Oc2cc(-c3cccc(C(=O)N(C)C)c3)ccc2S1(=O)=O`, the activity change is -3.07% (inactive).
Next, `O=C(Nc1ccccc1F)N1CC(=O)N2[C@@H](CO)[C@H](c3ccc(C#CC4CCCC4)cc3)[C@@H]2C1`: -8.5% (inactive); `COc1ccc(-c2ccc([C@@H]3[C@@H](C#N)N(C(=O)C4CCCCC4)[C@H]3CO)cc2)cc1`: -30.1% (inactive).
With `CCS(=O)(=O)N1[C@H](CO)[C@@H](c2ccccc2)C12CN(C(=O)C1CCC1)C2`, the activity change was 35.7% (inactive).
Take `C[C@@H]1CN([C@@H](C)CO)S(=O)(=O)c2ccc(C#Cc3ccc(F)cc3)cc2O[C@H]1CN(C)S(C)(=O)=O`: the activity change was -67.9% (inactive).
On to `CCCC(=O)N1CC2(CN(C(=O)NC(C)C)C2)c2c([nH]c3cc(OC)ccc23)[C@@H]1CO`, for which the activity change was 16.5% (inactive).
Take `COc1ccc2c3c([nH]c2c1)[C@@H](CO)N(Cc1ccccc1)CC31CCN(Cc2cncnc2)CC1`: the activity change is -91.1% (active).
Next, `C[C@H]1CN([C@@H](C)CO)S(=O)(=O)c2ccc(-c3cccc(C#N)c3)cc2O[C@H]1CN(C)CC1CC1`: -83.2% (active); `O=C(C[C@@H]1CC[C@@H]2[C@H](COC[C@H](O)CN2C(=O)c2ccncc2)O1)NCc1cc(F)cc(F)c1`: 1.9% (inactive).
For the molecule `O=C(CC1CC1)N[C@@H]1C[C@@H]2O[C@H](CO)CC[C@@H]2O[C@@H]1CCc1ccc(C#Cc2ccccc2)cc1`, the activity change is -36.1% (inactive).
Take `C[C@@H]1CCCCO[C@@H](CN(C)Cc2ccc(C(F)(F)F)cc2)[C@@H](C)CN([C@H](C)CO)C(=O)c2cc(NC(=O)Nc3ccccc3)ccc2O1`: the activity change is 74.5% (inactive).
With `C[C@@H]1CN([C@H](C)CO)C(=O)c2cc(NC(=O)Nc3ccc(F)cc3)ccc2O[C@@H](C)CCCCO[C@H]1CN(C)Cc1ccc(Cl)c(Cl)c1` the figure was -77.2% (inactive); with `C[C@@H]1CCCCO[C@H](CN(C)CC2CCCCC2)[C@H](C)CN([C@H](C)CO)C(=O)c2cc(NC(=O)Nc3ccc(F)cc3)ccc2O1`, -79.8% (inactive); with `C[C@@H]1CN([C@H](C)CO)C(=O)Cc2cc(NC(=O)Nc3ccccc3)ccc2O[C@H]1CN(C)Cc1ccc(Cl)c(Cl)c1`, -5.47% (inactive).
Regarding `O=C(C[C@@H]1CC[C@H]2[C@@H](COC[C@@H](O)CN2CC2CC2)O1)NCc1ccc(Cl)cc1`, the activity change is -0.915% (inactive).
With `COc1ccc2c3c([nH]c2c1)[C@@H](CO)N(C(=O)NC(C)C)CC31CN(C(=O)C2CCCC2)C1`, the activity change was 12.7% (inactive).
Next, `CCC(=O)N1CCC2(CC1)CN(Cc1cccc(Cl)c1)[C@@H](CO)c1c2c2ccc(OC)cc2n1C`: -75.9% (inactive).
In the case of `C/C=C/c1ccc([C@@H]2[C@@H](CO)N(CC3CCCC3)C23CN(S(=O)(=O)CC)C3)cc1`, the activity change is -78.3% (inactive).
For `COc1ccc2c3c([nH]c2c1)[C@@H](CO)N(C(=O)c1ccc(F)cc1)CC31CCN(C(=O)Nc2ccc(F)cc2)CC1`, the activity change was -75.4% (inactive).
Next, `C/C=C/c1ccc([C@@H]2[C@H](CO)N(CC3CCCC3)C23CN(C(=O)CC2CC2)C3)cc1`: -85% (active); `C[C@H]1CN([C@@H](C)CO)S(=O)(=O)c2ccc(C#CCN(C)C)cc2O[C@H]1CN(C)C(=O)c1ccccc1F`: -28.9% (inactive); `Cc1ccc(S(=O)(=O)N(C)C[C@@H]2Oc3cc(C4=CCCC4)ccc3S(=O)(=O)N([C@@H](C)CO)C[C@@H]2C)cc1`: -71.1% (inactive).
Next, `C[C@H]1CN([C@@H](C)CO)C(=O)c2cccc(NC(=O)c3cnccn3)c2O[C@@H]1CN(C)Cc1ccc(Oc2ccccc2)cc1`: -3.4% (inactive); `C[C@@H]1CN([C@@H](C)CO)S(=O)(=O)c2ccc(C#Cc3ccccc3F)cc2O[C@H]1CN(C)C(=O)c1ccc2c(c1)OCO2`: -85.3% (active).
Next, `C[C@@H]1CCCCO[C@@H](CN(C)C(=O)Nc2ccccc2)[C@@H](C)CN([C@H](C)CO)C(=O)c2cc(NC(=O)Nc3ccc(F)cc3)ccc2O1`: 24.9% (inactive); `C[C@H](CO)N1C[C@H](C)[C@H](CN(C)S(=O)(=O)c2ccccc2)Oc2c(NC(=O)CCCCCC(=O)Nc3ccccc3N)cccc2C1=O`: -73.2% (inactive); `COc1ccc(C#Cc2ccc3c(c2)O[C@@H](CN(C)C(=O)Nc2cccc(OC)c2)[C@H](C)CN([C@H](C)CO)S3(=O)=O)cc1`: -89.8% (active).
Turning to `O=C(C[C@@H]1CC[C@H]2[C@@H](COC[C@H](O)CN2S(=O)(=O)c2ccccc2)O1)NCCN1CCCC1`, the activity change was -4.83% (inactive).
With `C/C=C/c1cnc2c(c1)C(=O)N([C@@H](C)CO)C[C@H](C)[C@H](CN(C)C(=O)CN1CCOCC1)O2`, the activity change was -2.24% (inactive).
Take `CN1CCN(C(=O)C[C@H]2C[C@@H]3c4cc(NS(=O)(=O)c5ccc(F)cc5)ccc4O[C@@H]3[C@@H](CO)O2)CC1`: the activity change was -2.3% (inactive).
Consider `C[C@H](CO)N1C[C@H](C)[C@@H](CN(C)Cc2ccc(C(F)(F)F)cc2)OCc2ccccc2-c2c(n(C)c3ccccc23)C1=O`, for which the activity change is -13.7% (inactive).
Next, `O=C(C[C@@H]1C=C[C@H](NC(=O)Nc2ccccc2F)[C@@H](CO)O1)NCc1ccccc1`: -0.106% (inactive); `Cc1cc(C(=O)Nc2cccc3c2O[C@@H](CN(C)Cc2ccc(C(=O)Nc4ccccc4N)cc2)[C@H](C)CN([C@@H](C)CO)C3=O)n(C)n1`: -84.4% (active); `C[C@@H]1CN([C@@H](C)CO)S(=O)(=O)c2ccc(/C=C/c3ccccc3)cc2O[C@H]1CN(C)C(=O)C1CC1`: -88.7% (active).
On to `C/C=C/c1ccccc1[C@@H]1[C@@H](C#N)N(c2nc(CC)cs2)[C@@H]1CO`, for which the activity change was -18.3% (inactive).
`COc1cccc(S(=O)(=O)Nc2ccc3c(c2)[C@H]2C[C@H](CC(=O)O)O[C@H](CO)[C@H]2O3)c1`: the activity change was 19% (inactive).
Turning to `CCCNC(=O)Nc1ccc2c(c1)C(=O)N(C)C[C@@H](OC)[C@@H](C)CN(Cc1ccccn1)[C@@H](C)CO2`, the activity change is -2.2% (inactive).
Take `O=C(NC1CCC1)[C@H]1[C@H](CO)[C@H]2Cn3c(ccc(-c4ccccc4)c3=O)[C@@H]1N2Cc1cocn1`: the activity change is 10.7% (inactive).
With `Cn1cnc(S(=O)(=O)NC[C@@H]2CC[C@@H]3[C@@H](CN3Cc3nccs3)O2)c1` the figure was 28.5% (inactive).
Next, `C[C@@H]1CCCCO[C@@H](CN(C)S(=O)(=O)c2cn(C)cn2)[C@@H](C)CN([C@@H](C)CO)C(=O)c2cc(NC(=O)Nc3ccc(C(F)(F)F)cc3)ccc2O1`: -75.5% (inactive); `O=C(C1CCCC1)N1CC(=O)N2[C@@H](CO)[C@@H](c3ccc(-c4cccnc4)cc3)[C@@H]2C1`: -20.4% (inactive); `O=C(Cc1cccnc1)N1CC(=O)N2[C@@H](CO)[C@H](c3ccc(C#CC4CC4)cc3)[C@@H]2C1`: -6.96% (inactive).
Next, `O=C(c1cccnc1)N1CC(=O)N2[C@H](CO)[C@H](c3ccc(-c4cccnc4)cc3)[C@@H]2C1`: 25.3% (inactive).
As to `O=C(c1ccccc1F)N1CC(=O)N2[C@H](C1)[C@H](c1ccc(-c3ccc(F)cc3)cc1)[C@@H]2CO`, the activity change was -63.7% (inactive).
With `O=C(c1ccccc1F)N1CC(=O)N2[C@H](CO)[C@H](c3ccc(-c4cccnc4)cc3)[C@H]2C1` the figure was -85.7% (active).
With `CN(C)CC#Cc1ccc([C@@H]2[C@H](CO)N3C(=O)CN(C(=O)Cc4cccnc4)C[C@@H]23)cc1` the figure was -85.1% (active); with `O=C(Cc1cccnc1)N1CC(=O)N2[C@H](CO)[C@H](c3ccc(C#CC4CCCC4)cc3)[C@@H]2C1`, -26.7% (inactive); with `O=C(c1ccccc1F)N1CC(=O)N2[C@H](CO)[C@@H](c3ccc(-c4cccnc4)cc3)[C@H]2C1`, 21.6% (inactive).
With `O=C(C1CCCC1)N1CC(=O)N2[C@H](C1)[C@@H](c1ccc(-c3cccnc3)cc1)[C@@H]2CO` the figure was -88.2% (active); with `COc1ccc2c3c(n(C)c2c1)[C@@H](CO)N(C(C)=O)CC31CCN(Cc2nccs2)CC1`, -11.3% (inactive); with `COCC(=O)N1CC2(C1)[C@@H](c1ccc(-c3cccc(F)c3)cc1)[C@@H](CO)N2C(=O)COC`, 13.9% (inactive).
Take `O=C(C1CCCCC1)N1CC2(C1)[C@H](c1ccccc1)[C@@H](CO)N2Cc1cncnc1`: the activity change was 32.5% (inactive).
Consider `COCC(=O)N1CC2(C1)[C@H](c1ccc(-c3cccc(F)c3)cc1)[C@@H](CO)N2C(=O)COC`, for which the activity change is 11.2% (inactive).
`CC(C)NC(=O)N(C)C[C@H]1Oc2cc(-c3cncnc3)ccc2S(=O)(=O)N([C@@H](C)CO)C[C@H]1C`: the activity change is -83.1% (active).
Next, `O=C(Nc1ccc(F)cc1)N1CCCCN2[C@H](CO)[C@H](c3ccc(C#Cc4ccccc4)cc3)[C@H]2C1`: -83.4% (active).
Regarding `O=C(C[C@@H]1CC[C@@H]2[C@H](COC[C@@H](O)CN2Cc2cc(F)cc(F)c2)O1)NCc1cccc(F)c1`, the activity change is -16.3% (inactive).
Consider `O=C(C1CCCC1)N1[C@H](CO)[C@H]2c3ccccc3N(S(=O)(=O)c3ccccc3)C[C@H]21`, for which the activity change was -20% (inactive).
With `C[C@@H]1CN([C@@H](C)CO)C(=O)c2c(c3ccccc3n2C)-c2ccccc2CO[C@@H]1CN(C)S(=O)(=O)CC(F)(F)F` the figure was 20.5% (inactive).
As for `CCC(=O)N1C[C@@H](C)[C@H](OC)CN(C)C(=O)c2ccc(NC(=O)C3CCOCC3)cc2OC[C@@H]1C`, the activity change was -9.88% (inactive).
Turning to `C[C@H](CO)N1C[C@H](C)[C@@H](CN(C)S(C)(=O)=O)Oc2c(NC(=O)c3ccc(-c4nccs4)cc3)cccc2C1=O`, the activity change was -4.15% (inactive).
Take `COc1ccc2c3c([nH]c2c1)[C@H](CO)N(C(=O)c1ccccc1)CC31CCN(S(=O)(=O)c2cccs2)CC1`: the activity change is 23.2% (inactive).
